Assay outcomes deposited in PubChem by National Center for Advancing Translational Sciences (NCATS).
A selection: hits, their analogues and other compounds. The true share with any hit is near 19%.
TDP1 cell noCPT: qHTS for Inhibitors of human tyrosyl-DNA phosphodiesterase 1 (TDP1): qHTS in cells in absence of CPT; DT40 Tdp1-/- hTDP1 cells, no CPT, ATP luminescence, 48 h; 420,000 compounds, 15% hits; Potency, µM (titrated, usually from 46.2 µM), inactives show at the highest dose activity change, negative = growth inhibition, usual class: inhibitors; AID 686978, 2013; further: potency means the concentration at half of the fitted maximal effect; nearly all actives have a fitted effect of over 55% in size
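No-CPT arm: Tdp1-/-;hTDP1 DT40 cells (400/well) plus compounds, incubated ≥48 hr at 37 °C. Readout CellTiter-Glo luminescence.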
HT1080-NT tox: qHTS for induction of synthetic lethality in tumor cells producing 2HG: qHTS for the HT-1080-NT fibrosarcoma cell line; AID 686970, 2013; HT-1080-NT fibrosarcoma viability, CellTiter-Glo ATP luminescence, 48 h; 360,000 compounds, 1.6% hits; Potency, µM (doses to about 46.1 µM), for inactives: at the highest dose activity, negative = less viability, actives largely listed as cytotoxic;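 further: NT is the 2HG producing partner of a matched IDH1 knockdown line; potency means the concentration at half of the fitted maximal effect; 0% = DMSO-treated cells and -100% = media-only wells without cells; nearly all actives have a fitted effect of over 55% in size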
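Read-out is CellTiter-Glo luminescence after 10 minutes at room temperature, following 48 hours' compound treatment of HT-1080-NT cells (750 cells/well, RPMI, 5% FBS, 37 degrees C).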
TDP1 cell CPT: qHTS for Inhibitors of human tyrosyl-DNA phosphodiesterase 1 (TDP1): qHTS in cells in presence of CPT | chicken DT40 Tdp1-/-;hTDP1 cells + 20 nM CPT, ATP luminescence, 48 h | AID 686979, 2013 | Potency, µM (highest dose often 46.2 µM), for inactives: at the top dose activity change, negative = growth inhibition, usual class: inhibitors | 420,000 compounds, 12% hits; further: potency means the concentration at half of the fitted maximal effect; nearly all actives have a fitted effect of over 55% in size
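Chicken DT40 Tdp1-/- cells complemented with human TDP1, 400 cells/well, exposed to compounds plus 20 nM camptothecin for at least 48 h at 37 C; viability read as ATP content by CellTiter-Glo luminescence.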
IL-1B inflam inh: qHTS for Inhibitors of Inflammasome Signaling: IL-1-beta AlphaLISA Primary Screen. THP-1 LPS/ATP IL-1B secretion, AlphaLISA, 16 h; hits give low values. activity change, % at 57.5 µM. 360,000 compounds, 4.7% hits; in the data active means activity change below about -50%; inconclusive means mostly about -30% to -49%
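THP-1 cells pretreated 1 hr with compounds (up to 57.5 uM final), then stimulated with LPS (250 ng/mL final) plus ATP (1.25 mM final); secreted IL-1B measured by AlphaLISA after 16 hr, decreased signal indicating inhibition.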
HT1080 IDH1KD tx: qHTS for induction of synthetic lethality in tumor cells producing 2HG: qHTS for the HT-1080-IDH1KD cell line; 360,000 compounds, 2% hits; HT-1080 IDH1 knockdown viability, ATP luminescence, 48 h; Potency, µM (titrated, usually from 46.1 µM), without a hit: at the highest dose activity, negative = toxicity, most hits filed as cytotoxic;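 further: potency means the concentration at half of the fitted maximal effect; 0% = DMSO wells and -100% = cell-free medium wells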
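CellTiter-Glo luminescence after 48 h compound exposure at 37 degrees C of IDH1-knockdown HT-1080 cells in 5% FBS RPMI. %Activity scaled between DMSO wells and cell-free media wells, with curves fitted and assigned curve classes.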
* = called active by the depositor; [ ] = dose if it differs, or a comment. Unless noted, the call rests on the fitted dose curve; in most records, active means well fitted curve in the direction sought with a large enough effect; inconclusive means small, poorly fitted or top-dose-only effect, or another doubt; inactive means no such curve, though single readings can be large; an effect the other way counts as inactive or inconclusive. Unless noted, on the % scale 0 is the no-effect control and ±100 the full control effect.

`O=C(Nc1cccc(C(=O)NC2CC2)c1)c1ccc(Cl)c(S(=O)(=O)N2CCOCC2)c1` gave TDP1 cell noCPT inconclusive, HT1080-NT tox 0%, TDP1 cell CPT -28%, IL-1B inflam inh 15 and HT1080 IDH1KD tx -3%.
O=c1[nH]c(CNCc2cccnc2)nc2ccccc12 was read as TDP1 cell noCPT 3%, HT1080-NT tox -1%, TDP1 cell CPT 8%, IL-1B inflam inh 44 and HT1080 IDH1KD tx 1%.
For CC(=O)Nc1ccc(N/C(N)=N/c2nc(C)cc(C)n2)cc1 the results were TDP1 cell noCPT inconclusive, HT1080-NT tox -10%, TDP1 cell CPT inconclusive, IL-1B inflam inh -93* and HT1080 IDH1KD tx -19%.
For CN1CCC(N2CCN(C3CN(C4CCCCC4)S(=O)(=O)C3)CC2)CC1 (stereo not given) the results were TDP1 cell noCPT 1%, HT1080-NT tox 8%, TDP1 cell CPT 6%, IL-1B inflam inh 0 and HT1080 IDH1KD tx 15%.
Screening CCc1ccccc1-n1ncc(C(=O)Nc2ccc(OC)cc2)c1C returned TDP1 cell noCPT inconclusive, HT1080-NT tox -12%, TDP1 cell CPT -7%, IL-1B inflam inh -65* and HT1080 IDH1KD tx -5%.
`O=C(Nc1ccc(F)cc1)C(c1cc2ccccc2o1)N1CCN(c2ccncc2)CC1` (stereo not given) gave TDP1 cell noCPT 23µM*, HT1080-NT tox inconclusive, TDP1 cell CPT 21µM*, IL-1B inflam inh inconclusive and HT1080 IDH1KD tx inconclusive.
CC(C)(C)S(=O)N1Cc2cc(C(=O)NCc3ccc4c(c3)OCO4)nc(-c3cccc(-c4ccccc4)c3)c2[C@@H]1CCO (stereo not given in full) was read as TDP1 cell noCPT inconclusive, HT1080-NT tox -1%, TDP1 cell CPT 23µM*, IL-1B inflam inh -28 and HT1080 IDH1KD tx 1%.
CCC(=O)N(CCC(c1ccco1)c1ccccc1OC)Cc1cccs1 (stereo not given) was read as TDP1 cell noCPT inconclusive, HT1080-NT tox -1%, TDP1 cell CPT inconclusive, IL-1B inflam inh inconclusive and HT1080 IDH1KD tx -23%.
Screening CCCCNC(=O)N(O)C1N(/N=C/c2ccccc2OC)C(=S)SC1(C)C (stereo not given) returned TDP1 cell noCPT -20%, HT1080-NT tox 1%, TDP1 cell CPT -3%, IL-1B inflam inh -17 and HT1080 IDH1KD tx 9%.
N#Cc1nc(-c2ccc(OCc3ccc(Cl)cc3)cc2)oc1N1CCCCC1 was read as TDP1 cell noCPT inconclusive and TDP1 cell CPT -24%.
`O=C(NNS(=O)(=O)c1ccccc1[N+](=O)[O-])c1ccc(F)cc1` gave TDP1 cell noCPT 16µM*, HT1080-NT tox -18%, TDP1 cell CPT inconclusive, IL-1B inflam inh -11 and HT1080 IDH1KD tx inconclusive.
Screening O=C(CCCN1C(=O)c2cccc3cccc(c23)C1=O)NC1CCS(=O)(=O)C1 (stereo not given) returned TDP1 cell noCPT -9%, HT1080-NT tox 8%, TDP1 cell CPT -2%, IL-1B inflam inh -24 and HT1080 IDH1KD tx 0%.
O=[N+]([O-])c1cc([N+](=O)[O-])c(Oc2cc(F)ccc2F)cc1NN1CCCCC1 was read as TDP1 cell noCPT inconclusive, HT1080-NT tox -11%, TDP1 cell CPT inconclusive, IL-1B inflam inh 0 and HT1080 IDH1KD tx -18%.
For CCCOc1ccc(NC(=O)CC2C(=O)N(c3ccc(Cl)cc3)C(=O)N2CCc2ccncc2)cc1 (stereo not given) the results were TDP1 cell noCPT 26µM* and TDP1 cell CPT inconclusive.
For COc1ccc2c(c1)S/C(=C\C(=O)c1ccncc1)N2C the results were TDP1 cell noCPT inconclusive, HT1080-NT tox -1%, TDP1 cell CPT inconclusive, IL-1B inflam inh -23 and HT1080 IDH1KD tx -1%.
COc1ccccc1NS(=O)(=O)c1cccc(NC(=O)c2[nH]c(C)c(C(C)=O)c2C)c1 was read as TDP1 cell noCPT 16µM*, HT1080-NT tox -18%, TDP1 cell CPT inconclusive, IL-1B inflam inh -2 and HT1080 IDH1KD tx -1%.
COc1ccc(NC(=S)NNS(=O)(=O)c2ccc3ccccc3c2)c(OC)c1 was read as TDP1 cell noCPT inconclusive, HT1080-NT tox 7%, TDP1 cell CPT -11%, IL-1B inflam inh 18 and HT1080 IDH1KD tx 8%.
`CCN1CCN(Cc2c(O)ccc3c(=O)c(Oc4ccccc4Cl)c(C(F)(F)F)oc23)CC1` gave TDP1 cell noCPT 21µM* and TDP1 cell CPT inconclusive.
For COCCNC(=O)c1cccc2c1C(=O)c1ccc(N3CCOCC3)cc1S2(=O)=O the results were TDP1 cell noCPT -25%, HT1080-NT tox 0%, TDP1 cell CPT inconclusive, IL-1B inflam inh 18 and HT1080 IDH1KD tx -1%.
Clc1ccc(OCCn2cnc3ccccc32)cc1 was read as TDP1 cell noCPT 18µM*, HT1080-NT tox -14%, TDP1 cell CPT 23µM*, IL-1B inflam inh 0 and HT1080 IDH1KD tx -14%.
Screening O=C(Nc1ccc(F)c(Cl)c1)c1cc(C2CCCN(C(=O)CCc3ccccc3)C2)on1 (stereo not given) returned TDP1 cell noCPT inconclusive, HT1080-NT tox 12%, TDP1 cell CPT inconclusive, IL-1B inflam inh -7 and HT1080 IDH1KD tx 4%.
For CC(C)c1ccc(NC(=O)c2cc(S(=O)(=O)NCCC3=CCCCC3)ccc2F)cc1 the results were TDP1 cell noCPT 18µM* and TDP1 cell CPT 18µM*.
Screening Cc1cc(=S)nc(-c2ccccn2)[nH]1 returned TDP1 cell noCPT 4.6µM*, HT1080-NT tox -1%, TDP1 cell CPT 3.3µM*, IL-1B inflam inh 0 and HT1080 IDH1KD tx -4%.
`Cc1c(/C(O)=C2\C(=O)C(=O)N(CCN(C)C)C2c2ccccc2)cnn1-c1ccccc1` (stereo not given) gave TDP1 cell noCPT inconclusive, HT1080-NT tox 11%, TDP1 cell CPT -1%, IL-1B inflam inh -7 and HT1080 IDH1KD tx 15%.
For Cc1c(Nc2scc(-c3ccccc3)[n+]2-c2ccccc2)c(=O)n(-c2ccccc2)n1C the results were TDP1 cell noCPT 21µM*, HT1080-NT tox 0%, TDP1 cell CPT inconclusive, IL-1B inflam inh -27 and HT1080 IDH1KD tx -7%.
For CCOC(=O)c1ccc(NC(=O)CSc2nc3cc4ccccc4cc3[nH]2)cc1 the results were TDP1 cell noCPT 18µM* and TDP1 cell CPT 23µM*.
Cc1ccc(NC(=O)Cn2c(O)c(N=NS(=O)(=O)c3ccc(C)cc3)c3ccccc32)cc1 was read as TDP1 cell noCPT 15µM*, HT1080-NT tox -1%, TDP1 cell CPT inconclusive, IL-1B inflam inh -5 and HT1080 IDH1KD tx -5%.
CCOC(=O)C1(Cc2ccc(Cl)cc2)CCN(Cc2ccon2)CC1 was read as TDP1 cell noCPT inconclusive, HT1080-NT tox 2%, TDP1 cell CPT inconclusive, IL-1B inflam inh 33 and HT1080 IDH1KD tx 3%.
Screening CC(N)c1csc(Nc2nncc3ccccc23)n1 (stereo not given) returned TDP1 cell noCPT inconclusive, HT1080-NT tox inconclusive, TDP1 cell CPT inconclusive, IL-1B inflam inh -70* and HT1080 IDH1KD tx 18µM*.
CC(C)(C)OC(=O)N1CCC[C@H]1c1nnc(SC/C=C/c2ccccc2)o1 was read as TDP1 cell noCPT 23µM*, HT1080-NT tox 2%, TDP1 cell CPT inconclusive, IL-1B inflam inh -15 and HT1080 IDH1KD tx 3%.
